# Source: PubChem BioAssay (Tox21)
# Records with an inconclusive call do not appear. Where a call stands in place of a potency, no number is given. Calls of active or inactive are those of the source. Calls come from the whole dose curve; as a rule, active = well fitted activation curve with a large enough effect in the signal ratio in the repeat runs (not every such curve was filed as active); inconclusive = weak or mixed curves, or effect the other way; inactive = no such curve, though single readings can be large or run the other way; the % refers to the signal ratio.
# Molecular target: Glucocorticoid receptor (Homo sapiens) (UniProt P04150)
# Sequence (P04150 whole entry, looked up): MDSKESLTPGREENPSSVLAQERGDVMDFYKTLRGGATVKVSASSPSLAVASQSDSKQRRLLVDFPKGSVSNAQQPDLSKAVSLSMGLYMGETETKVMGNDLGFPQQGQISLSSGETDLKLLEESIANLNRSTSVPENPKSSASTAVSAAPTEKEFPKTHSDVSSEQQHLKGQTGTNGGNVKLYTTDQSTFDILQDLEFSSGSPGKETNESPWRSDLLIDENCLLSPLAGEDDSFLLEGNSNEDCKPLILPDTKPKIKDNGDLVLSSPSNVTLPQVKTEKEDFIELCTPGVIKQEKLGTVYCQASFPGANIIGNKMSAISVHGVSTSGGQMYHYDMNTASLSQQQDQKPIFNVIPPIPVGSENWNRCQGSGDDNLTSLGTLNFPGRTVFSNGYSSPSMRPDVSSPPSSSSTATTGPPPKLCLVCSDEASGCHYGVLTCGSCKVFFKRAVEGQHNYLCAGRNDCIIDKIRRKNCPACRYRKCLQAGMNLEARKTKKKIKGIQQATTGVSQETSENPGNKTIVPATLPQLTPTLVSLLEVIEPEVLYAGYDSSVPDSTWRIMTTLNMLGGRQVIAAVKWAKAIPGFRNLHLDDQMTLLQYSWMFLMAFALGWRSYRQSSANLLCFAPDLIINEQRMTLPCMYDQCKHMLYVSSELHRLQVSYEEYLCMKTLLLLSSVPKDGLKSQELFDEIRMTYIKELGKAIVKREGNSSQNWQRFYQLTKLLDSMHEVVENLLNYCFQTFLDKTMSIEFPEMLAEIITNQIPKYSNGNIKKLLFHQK
# Test: qHTS assay to identify small molecule agonists of the glucocorticoid receptor (GR) signaling pathway (AID 720691)
# Details: GR-bla HeLa, beta-lactamase reporter ratio, 18 h; series mostly up to 62.4 µM
# Source text: U.S. Tox21 Program National Center for Advancing Translational Sciences [NCATS] NIH Chemical Genomics Center [NCGC] U.S. Environmental Protection Agency [EPA] National Institutes of Environmental Health Sciences [NIEHS] National Toxicology Program [NTP] U.S. Food and Drug Administration [FDA] Tox21 Assay Overview: The Glucocorticoid receptor (GR) is one of the members of the nuclear receptor family of ligand-dependent transcription factors. GR plays a critical role in carbohydrate, protein and lipid metabolisms and programmed cell death. CellSensor GR-bla HeLa cell line (Invitrogen) contains a beta-lactamase reporter gene under the control of the glucocorticoid response element stably integrated into HeLa cells, a cervical cancer cell line that expresses glucocorticoid receptor. The activation of the reporter gene under culture conditions can be detected by fluorescence intensity. This cell line has been used to screen the Tox21 10K compound library and to identify the compounds that activate the GR signaling.
# Tox21 Assay Protocol Summary: The GR-bla HeLa cells were dispensed at 1500 cells/6 ul/well in 1536-well black wall/clear bottom plates using a Multidrop Combi (ThermoFisher Scientific, Waltham, MA) dispenser. After the assay plates were incubated at a 37 C/5% CO2 incubator for 4 hours, 23 nL of compounds dissolved in DMSO, positive controls or DMSO only was transferred to the assay plate by a pintool station (Kalypsys, San Diego, CA). The plates were incubated at 37 C for 18 hours. After 1 uL of LiveBLAzerTM B/G FRET substrate was added using a Flying Reagent Dispenser (Aurora Discovery, San Diego, CA), the plates were incubated at room temperature for 2 hours, and fluorescence intensity was measured by an Envision plate reader (PerkinElmer, Shelton, CT).
# Potency is the fitted concentration of half-maximal effect.
row,Compound,Potency
1,BrC(Br)Br,inactive
2,O=C(CBr)c1ccc(O)cc1,inactive
3,CCCCCCCCCCCCCN1CC(C)OC(C)C1 (stereo not given),inactive
4,CCOC(=O)C1(c2ccccc2)CCN(CCC(C#N)(c2ccccc2)c2ccccc2)CC1,60 µM (active)
5,CCOC(=O)CC(=O)CCl,inactive
6,O=c1[nH]c2ccccc2n1CCCN1CCC(n2c(=O)[nH]c3cc(Cl)ccc32)CC1,inactive
7,Cc1c(Cl)c(=O)oc2cc(OP(=O)(OCCCl)OCCCl)ccc12,inactive
8,c1ccc(OCC2CO2)cc1 (stereo not given),inactive
9,O=c1ssc(Cl)c1Cl,inactive
10,CC(Cc1ccc(C(C)(C)C)cc1)CN1C[C@@H](C)O[C@@H](C)C1 (stereo not given in full),inactive
11,Fc1ccc(Oc2ccnc3cc(Cl)cc(Cl)c23)cc1,inactive
12,CC(=O)C(Cl)(Cl)Cl,inactive
13,CC[C@H](C)[C@H]1O[C@]2(C=C[C@@H]1C)C[C@@H]1C[C@@H](C/C=C(\C)[C@@H](O[C@H]3C[C@H](OC)[C@@H](O[C@H]4C[C@H](OC)[C@@H](O)[C@H](C)O4)[C@H](C)O3)[C@@H](C)/C=C/C=C3\CO[C@@H]4[C@H](O)C(C)=C[C@@H](C(=O)O1)[C@]34O)O2,inactive
14,CN(C)c1ccc(N=Nc2ccccc2)cc1,inactive
15,C[C@H]1CC[C@@H]2[C@@H](C)[C@H]3[C@H](C[C@H]4[C@@H]5CC=C6CC(O[C@@H]7O[C@H](CO)[C@H](O)[C@H](O[C@@H]8O[C@H](CO)[C@@H](O)[C@H](O)[C@H]8O)[C@H]7O[C@H]7O[C@@H](C)[C@H](O)[C@@H](O)[C@H]7O)CC[C@]6(C)[C@H]5CC[C@]34C)N2C1 (stereo not given in full),inactive
16,CC(C)Oc1cccc(NC(=O)c2ccccc2C(F)(F)F)c1,inactive
17,CCOC(=O)OC1=C(c2cc(C)ccc2C)C(=O)NC12CCC(OC)CC2 (stereo not given),inactive
18,Fc1cccc(Cl)c1CCl,inactive
19,CC(C)(C)c1ccc(CSc2cnn(C(C)(C)C)c(=O)c2Cl)cc1,inactive
20,CN(C)CCc1c[nH]c2cccc(O)c12,inactive

row,Compound,Potency
1,C[C@@H]1O[C@@H](O[C@@H]2C=C3CC[C@@H]4[C@H](CC[C@]5(C)[C@@H](c6ccc(=O)oc6)CC[C@]45O)[C@@]3(C)CC2)[C@H](O)[C@H](O)[C@H]1O,inactive
2,C[C@@H]1O[C@@H](O[C@H]2C[C@@H](O)[C@]3(CO)[C@H]4[C@H](O)C[C@]5(C)[C@@H](C6=CC(=O)OC6)CC[C@]5(O)[C@@H]4CC[C@]3(O)C2)[C@H](O)[C@H](O)[C@H]1O,inactive
3,CSCCCN=C=S,inactive
4,CC(C)CCCCCCCOP(=O)(Oc1ccccc1)Oc1ccccc1,inactive
5,CS(=O)(=O)c1ccc(C(=O)C2C(=O)CCCC2=O)c([N+](=O)[O-])c1,inactive
6,CCCCCCCCc1ccc(O)cc1,inactive
7,O=[N+]([O-])c1ccc(Oc2ccc(C(F)(F)F)cc2[N+](=O)[O-])cc1,inactive
8,CC(C)CCCCCOC(=O)c1ccccc1C(=O)OCCCCCC(C)C,inactive
9,CCCCCCCCCBr,inactive
10,CCC(C)(C)C(=O)OC1=C(c2ccc(Cl)cc2Cl)C(=O)OC12CCCCC2,inactive
11,CCCCCCCCCCCCCCCCCCn1cc[n+](C)c1,inactive
12,C[C@]12CC[C@@H]3c4ccc(OC(=O)N(CCCl)CCCl)cc4CC[C@H]3[C@@H]1CC[C@@H]2O,inactive
13,CCC(C)c1cc([N+](=O)[O-])cc([N+](=O)[O-])c1OC(=O)C=C(C)C (stereo not given),inactive
14,CCCSP(=O)(OCC)SCCC,inactive
15,C=CCC1=C(C)C(OC(=O)C2C(C=C(C)C)C2(C)C)CC1=O (stereo not given),inactive
16,CCCCOCN(C(=O)CCl)c1c(CC)cccc1CC,inactive
17,N#C/C=C/C#N,inactive
18,COc1cccc(C(=O)CCN[C@@H](C)[C@H](O)c2ccccc2)c1,inactive
19,CCN,inactive
20,c1ccc(Nc2ccc3ccccc3c2)cc1,inactive
